Here are results for 28 compounds from PubChem BioAssay (EPA / NIEHS).

Test [1] concerns the target human Caspase 5 (CASP5), CASP5 (gene 838) (UniProt P51878). The test can be described thus: NVS_ENZ_hCASP5: NovaScreen (NVS) Enzymatic Assay for human Caspase 5 (CASP5) (AID 2283137). The method, boiled down: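 Chemicals were first tested in duplicate at 25 uM against recombinant caspase 5 from E. coli. Activity was read by fluorescence intensity 2 hours after dosing. Those passing a preset inhibition threshold were retested in singleton concentration-response up to 50 uM.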

Test [2] concerns the target human Beta-secretase (BACE), BACE1 (gene 23621) (UniProt P56817). The test can be described thus: NVS_ENZ_hBACE: NovaScreen (NVS) Enzymatic Assay for human Beta-secretase (BACE) (AID 2283140).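 Also: hits are inhibitors that reduce fluorescent substrate signal versus DMSO.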 Summed up:
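Fluorescence intensity read-out of protease activity defines this endpoint; signal loss relative to DMSO baseline marks inhibition. Recombinant enzyme from SF9 cells, cell-free format, 1 h exposure. Single-concentration duplicate screen (25 uM) precedes concentration-series follow-up.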

Test [3] addresses human Caspase 4 (CASP4), CASP4 (gene 837) (UniProt P49662). The test can be described thus: NVS_ENZ_hCASP4: NovaScreen (NVS) Enzymatic Assay for human Caspase 4 (CASP4) (AID 2283143). Summed up: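 Compounds were first tested in duplicate at 25 uM, and hits were titrated singly to a 50 uM maximum. Recombinant protease from E. coli was read by fluorescence 2 h post-dose, and activity loss was fitted against the DMSO baseline.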

Another test addresses Caspase-3 (Homo sapiens) (UniProt P42574). The test can be described thus: NVS_ENZ_hCASP3: NovaScreen (NVS) Enzymatic Assay for human Caspase 3 (CASP3) (AID 2283139). The method, boiled down: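 Single-concentration screening at 25 uM in duplicate, with concentration-response follow-up to a 50 uM maximum for chemicals passing the threshold. Caspase-3 (human, E. coli-expressed) activity was read as substrate fluorescence after 1 h, with loss of signal relative to DMSO.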

Test [4] deals with human Aurora Kinase A - serine/threonine-protein Kinase 6 (AurA), AURKA (gene 6790) (UniProt O14965). The test can be described thus: NVS_ENZ_hAurA: NovaScreen (NVS) Enzymatic Assay for human Aurora Kinase A - serine/threonine-protein Kinase 6 (AurA) (AID 2283142). The method, boiled down: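 Recombinant human AurA activity read by fluorescence after mobility-shift separation of product from substrate; 1 hour incubation. Chemicals first run in duplicate at 25 uM, then concentration series to 50 uM if over threshold; fitted relative to DMSO.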

The target of test [5] is human Casein Kinase 1-delta (CK1D), CSNK1D (gene 1453) (UniProt P48730). The test can be described thus: NVS_ENZ_hCK1D: NovaScreen (NVS) Enzymatic Assay for human Casein Kinase 1-delta (CK1D) (AID 2283148). The method, boiled down: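 Recombinant human CK1-delta, cell-free; fluorescent substrate with electrophoretic mobility-shift separation of product, read 1 h after dosing. Single 25 uM duplicate screen, then concentration-response up to 50 uM; loss of signal vs DMSO.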

In test [6] the target is human Colony Stimulating Factor 1 Receptor (CSF1R), CSF1R (gene 1436) (UniProt P07333). The test can be described thus: NVS_ENZ_hCSF1R: NovaScreen (NVS) Enzymatic Assay for human Colony Stimulating Factor 1 Receptor (CSF1R) (AID 2283150). Summed up:
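Compounds screened in duplicate at 25 uM, then concentration-response (top 50 uM) for those passing threshold such as 30% inhibition; recombinant CSF1R activity measured 1 h post-dosing via fluorescent substrate/product mobility-shift separation, loss of signal versus DMSO.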

For test [7], the target named is human Caspase 8 (CASP8), CASP8 (gene 841) (UniProt Q14790). The test can be described thus: NVS_ENZ_hCASP8: NovaScreen (NVS) Enzymatic Assay for human Caspase 8 (CASP8) (AID 2283146). How it is done:
NVS_ENZ_hCASP8 is a biochemical, single-readout assay that uses extracted gene-proteins from E. coli in a cell-free assay. Measurements were taken 1 hour after chemical dosing in a 96-well plate.NVS_ENZ_hCASP8 is one of one assay component(s) measured or calculated from the NVS_ENZ_hCASP8 assay. It is designed to make measurements of enzyme activity, a form of enzyme reporter, as detected with fluorescence intensity signals by Fluorescence technology.Data from the assay component NVS_ENZ_hCASP8 was analyzed into 1 assay endpoint. This assay endpoint, NVS_ENZ_hCASP8, was analyzed in the positive analysis fitting direction relative to DMSO as the negative control and baseline of activity. Using a type of enzyme reporter, loss-of-signal activity can be used to understand changes in the enzymatic activity as they relate to the gene CASP8. Furthermore, this assay endpoint can be referred to as a primary readout, because this assay has produced multiple assay endpoints where this one serves a enzymatic activity function. To generalize the intended target to other relatable targets, this assay endpoint is annotated to the protease intended target family, where the subfamily is cysteine protease.
Binding assays used specific radioligands (tritiated, iodinated) with non-radioactive competitive displacement ligands in agonist or antagonist protocols (as indicated) and various reference compounds and inhibitors to titrate specific binding to receptors and transporters. Most enzyme assays (CYPs, kinases, phosphatases, proteases, HDACs) used recombinant protein and specific substrates (fluorescence mostly, some colorimetric and radioactive) and inhibitors, followed by a biochemical separation of substrate and product. All assays for the biochemical HTS were initially run in duplicate at a single concentration (10 uM for CYP450 assays and 25 uM for all others). […] Each assay was run with positive and negative controls, and concurrent controls on every plate. The follow-up (secondary) screen tested active chemical-pairs in concentration series, as well as a few additional assays not tested in the primary screen, some selected negative inactives, and several cases re-run in the concentration series for confirmatory purposes.

The target in test [8] is human AKT serine/threonine Kinase 1 (AKT1), AKT1 (gene 207) (UniProt P31749). The test can be described thus: NVS_ENZ_hAKT1: NovaScreen (NVS) Enzymatic Assay for human AKT serine/threonine Kinase 1 (AKT1) (AID 2283138). The method, boiled down:
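Compounds were first tested in duplicate at 25 uM, and those passing a threshold such as 30% inhibition were run in concentration-response to a maximum of 50 uM. Enzyme activity was measured after 1 h by fluorescence following substrate/product mobility-shift separation.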

A further test deals with CDK2 (gene 1017) (UniProt P24941). The test can be described thus: NVS_ENZ_hCDK2: NovaScreen (NVS) Enzymatic Assay for human Cyclin-Cependent Kinase 2 (CDK2) (AID 2283144). The method, boiled down:
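Compounds screened in duplicate at 25 uM, then in singleton concentration-response to a maximum of 50 uM, against recombinant CDK2; kinase activity read 1 hr after dosing by fluorescence with mobility-shift separation of substrate and product.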

Results filed as inconclusive are left out. Active and inactive are the calls of the source. The calls were made as follows: active = hit-call score of the fitted dose curve at least 0.9, where 1 is the maximum; inconclusive = response in the unintended direction; inactive = score below 0.9.

Chain of human Aurora Kinase A - serine/threonine-protein Kinase 6 (AurA), AURKA (gene 6790) (O14965 whole entry, looked up): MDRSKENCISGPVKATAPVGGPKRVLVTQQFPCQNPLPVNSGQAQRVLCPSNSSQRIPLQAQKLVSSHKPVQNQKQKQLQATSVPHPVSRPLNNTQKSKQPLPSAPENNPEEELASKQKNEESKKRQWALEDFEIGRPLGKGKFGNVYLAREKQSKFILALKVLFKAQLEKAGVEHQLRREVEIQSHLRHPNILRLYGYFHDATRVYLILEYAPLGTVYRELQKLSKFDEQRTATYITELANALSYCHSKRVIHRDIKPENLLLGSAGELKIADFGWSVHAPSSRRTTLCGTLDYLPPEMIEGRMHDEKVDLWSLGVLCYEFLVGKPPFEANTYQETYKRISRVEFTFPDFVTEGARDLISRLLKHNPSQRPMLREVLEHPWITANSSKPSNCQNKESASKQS
Chain of human Casein Kinase 1-delta (CK1D), CSNK1D (gene 1453) (P48730 whole entry, looked up): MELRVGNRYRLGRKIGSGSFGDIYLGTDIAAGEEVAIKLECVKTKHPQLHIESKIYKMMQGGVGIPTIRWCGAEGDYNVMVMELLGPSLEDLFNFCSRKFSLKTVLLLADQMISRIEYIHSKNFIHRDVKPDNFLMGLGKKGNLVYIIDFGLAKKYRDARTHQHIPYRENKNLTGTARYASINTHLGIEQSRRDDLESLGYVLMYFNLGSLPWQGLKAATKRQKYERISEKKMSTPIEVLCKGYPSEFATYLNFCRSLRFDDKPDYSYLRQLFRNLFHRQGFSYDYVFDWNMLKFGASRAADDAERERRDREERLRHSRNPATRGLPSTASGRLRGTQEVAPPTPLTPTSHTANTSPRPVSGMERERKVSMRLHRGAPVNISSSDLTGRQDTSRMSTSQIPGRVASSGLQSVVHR
Chain of Caspase-3 (Homo sapiens) (P42574 whole entry, looked up): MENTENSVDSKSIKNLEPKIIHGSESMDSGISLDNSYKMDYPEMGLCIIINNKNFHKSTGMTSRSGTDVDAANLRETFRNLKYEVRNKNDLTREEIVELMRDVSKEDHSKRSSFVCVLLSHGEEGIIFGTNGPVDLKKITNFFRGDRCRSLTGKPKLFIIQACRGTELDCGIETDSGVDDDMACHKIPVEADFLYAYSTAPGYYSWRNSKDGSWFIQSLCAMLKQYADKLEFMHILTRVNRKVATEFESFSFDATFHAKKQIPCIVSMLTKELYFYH
Chain of human AKT serine/threonine Kinase 1 (AKT1), AKT1 (gene 207) (P31749 whole entry, looked up): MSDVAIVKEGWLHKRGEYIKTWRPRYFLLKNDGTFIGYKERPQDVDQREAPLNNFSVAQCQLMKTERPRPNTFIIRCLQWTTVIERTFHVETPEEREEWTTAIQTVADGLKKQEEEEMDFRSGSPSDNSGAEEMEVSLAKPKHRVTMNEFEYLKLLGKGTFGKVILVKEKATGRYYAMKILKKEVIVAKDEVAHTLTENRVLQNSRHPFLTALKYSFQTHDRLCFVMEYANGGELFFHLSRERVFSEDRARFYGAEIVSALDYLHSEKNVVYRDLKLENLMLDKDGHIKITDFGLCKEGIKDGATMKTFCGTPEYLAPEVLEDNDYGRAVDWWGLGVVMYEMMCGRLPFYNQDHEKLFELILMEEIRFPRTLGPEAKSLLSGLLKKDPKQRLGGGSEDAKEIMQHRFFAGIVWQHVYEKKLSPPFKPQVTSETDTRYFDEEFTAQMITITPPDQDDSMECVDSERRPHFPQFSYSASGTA
Chain of human Caspase 5 (CASP5), CASP5 (gene 838) (P51878 whole entry, looked up): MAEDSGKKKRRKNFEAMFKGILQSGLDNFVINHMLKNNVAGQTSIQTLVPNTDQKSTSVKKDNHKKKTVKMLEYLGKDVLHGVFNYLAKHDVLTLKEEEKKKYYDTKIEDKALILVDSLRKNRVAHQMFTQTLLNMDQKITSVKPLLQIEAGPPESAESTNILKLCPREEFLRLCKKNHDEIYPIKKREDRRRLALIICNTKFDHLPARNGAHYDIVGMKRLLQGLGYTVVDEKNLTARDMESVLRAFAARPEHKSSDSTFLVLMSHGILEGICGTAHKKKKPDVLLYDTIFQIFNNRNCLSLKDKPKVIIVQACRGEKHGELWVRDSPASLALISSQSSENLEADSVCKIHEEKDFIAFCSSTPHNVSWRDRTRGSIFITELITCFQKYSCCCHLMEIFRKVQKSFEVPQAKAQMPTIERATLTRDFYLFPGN
Chain of human Caspase 8 (CASP8), CASP8 (gene 841) (Q14790 whole entry, looked up): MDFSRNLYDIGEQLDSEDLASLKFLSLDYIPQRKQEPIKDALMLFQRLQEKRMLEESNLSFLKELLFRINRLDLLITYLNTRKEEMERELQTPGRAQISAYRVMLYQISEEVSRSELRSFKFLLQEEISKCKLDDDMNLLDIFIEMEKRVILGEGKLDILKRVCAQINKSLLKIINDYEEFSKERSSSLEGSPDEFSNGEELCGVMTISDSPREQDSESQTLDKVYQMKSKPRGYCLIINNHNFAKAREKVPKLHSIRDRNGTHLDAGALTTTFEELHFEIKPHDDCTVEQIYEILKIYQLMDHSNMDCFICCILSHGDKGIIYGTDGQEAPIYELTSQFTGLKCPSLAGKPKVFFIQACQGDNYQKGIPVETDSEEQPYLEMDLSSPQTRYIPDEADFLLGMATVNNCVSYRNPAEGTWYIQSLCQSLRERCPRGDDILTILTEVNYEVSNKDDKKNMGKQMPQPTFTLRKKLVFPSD
Chain of human Caspase 4 (CASP4), CASP4 (gene 837) (P49662 whole entry, looked up): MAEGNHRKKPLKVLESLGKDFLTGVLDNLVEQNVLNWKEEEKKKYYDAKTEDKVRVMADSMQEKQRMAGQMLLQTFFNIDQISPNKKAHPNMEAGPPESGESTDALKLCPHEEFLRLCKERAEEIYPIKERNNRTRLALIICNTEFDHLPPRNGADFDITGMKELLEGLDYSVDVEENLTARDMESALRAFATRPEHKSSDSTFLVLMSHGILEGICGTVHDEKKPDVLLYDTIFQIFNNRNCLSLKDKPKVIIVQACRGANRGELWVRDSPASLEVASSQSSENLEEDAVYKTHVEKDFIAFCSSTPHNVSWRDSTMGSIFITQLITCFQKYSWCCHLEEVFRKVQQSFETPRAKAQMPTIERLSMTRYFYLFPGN
Chain of human Colony Stimulating Factor 1 Receptor (CSF1R), CSF1R (gene 1436) (P07333 whole entry, looked up): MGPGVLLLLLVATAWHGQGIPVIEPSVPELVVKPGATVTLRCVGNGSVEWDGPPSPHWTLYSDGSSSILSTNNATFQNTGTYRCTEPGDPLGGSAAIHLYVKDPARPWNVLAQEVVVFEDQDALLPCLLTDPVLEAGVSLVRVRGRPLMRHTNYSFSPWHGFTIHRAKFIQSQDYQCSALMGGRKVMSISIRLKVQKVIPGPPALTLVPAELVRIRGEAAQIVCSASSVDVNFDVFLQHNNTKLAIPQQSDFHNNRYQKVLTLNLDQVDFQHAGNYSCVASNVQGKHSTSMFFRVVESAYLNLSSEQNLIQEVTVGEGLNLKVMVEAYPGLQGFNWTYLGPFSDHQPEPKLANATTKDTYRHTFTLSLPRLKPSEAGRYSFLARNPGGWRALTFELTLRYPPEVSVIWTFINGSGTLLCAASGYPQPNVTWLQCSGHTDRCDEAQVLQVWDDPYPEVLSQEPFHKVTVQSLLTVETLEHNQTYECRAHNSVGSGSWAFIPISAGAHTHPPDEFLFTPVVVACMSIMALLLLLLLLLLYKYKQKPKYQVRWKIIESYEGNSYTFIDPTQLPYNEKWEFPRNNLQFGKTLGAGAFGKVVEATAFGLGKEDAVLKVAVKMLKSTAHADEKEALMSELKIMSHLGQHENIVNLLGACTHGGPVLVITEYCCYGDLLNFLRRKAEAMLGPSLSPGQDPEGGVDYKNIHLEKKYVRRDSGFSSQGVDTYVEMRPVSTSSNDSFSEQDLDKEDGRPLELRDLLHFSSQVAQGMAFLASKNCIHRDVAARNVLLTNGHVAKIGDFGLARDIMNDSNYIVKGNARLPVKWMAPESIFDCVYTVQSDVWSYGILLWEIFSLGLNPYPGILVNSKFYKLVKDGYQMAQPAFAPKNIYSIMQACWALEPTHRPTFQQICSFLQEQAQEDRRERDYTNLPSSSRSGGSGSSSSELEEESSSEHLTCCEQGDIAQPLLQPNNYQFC
Chain of human Beta-secretase (BACE), BACE1 (gene 23621) (P56817 whole entry, looked up): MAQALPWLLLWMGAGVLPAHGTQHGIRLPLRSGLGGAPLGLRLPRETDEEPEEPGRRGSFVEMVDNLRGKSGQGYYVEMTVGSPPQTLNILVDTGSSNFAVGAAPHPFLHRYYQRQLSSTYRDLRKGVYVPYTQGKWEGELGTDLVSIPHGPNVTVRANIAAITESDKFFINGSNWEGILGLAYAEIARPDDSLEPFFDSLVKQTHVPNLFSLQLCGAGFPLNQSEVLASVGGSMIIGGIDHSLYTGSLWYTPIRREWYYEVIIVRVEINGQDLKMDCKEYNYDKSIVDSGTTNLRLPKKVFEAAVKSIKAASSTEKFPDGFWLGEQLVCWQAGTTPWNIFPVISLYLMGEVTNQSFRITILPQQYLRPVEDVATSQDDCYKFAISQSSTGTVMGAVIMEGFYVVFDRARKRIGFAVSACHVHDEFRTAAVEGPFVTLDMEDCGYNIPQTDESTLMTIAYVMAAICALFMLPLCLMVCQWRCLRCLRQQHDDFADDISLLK

`Cc1ccc(N=C=O)cc1N=C=O`: the call in [1] was inactive. In addition, the AC50 (usually the concentration at which the activity in the assay is half-maximal) in test [2] was 8.64 µM (active); in [3] it was 13.7 µM (active). In the case of `CCCCCCCCOC(=O)c1ccc(C(=O)OCCCCCCCC)c(C(=O)OCCCCCCCC)c1`, the compound was called inactive with Caspase-3 (Homo sapiens). In test [2], the AC50 is 11.2 µM (active). `ClCCOCCCl`: the compound was classed as inactive in test [4].

Take `CCN(CC)N=O`: the result in [4], in test [5] and in test [6] was inactive.

With `CN(C)[C@@H]1C(=O)C(C(N)=O)=C(O)[C@@]2(O)C(=O)C3=C(O)c4c(O)cccc4[C@@](C)(O)[C@H]3C[C@@H]12`, the half-maximal activity concentration (AC50) in [1] is 10.9 µM (active). Also, the compound was called inactive in test [2]. For the compound `CCCSC(=O)N(CCC)CCC`, in the test with Caspase-3 (Homo sapiens), the compound was classed as inactive. Take `Nc1ccc([N+](=O)[O-])cc1`: the result in [4], in test [7] and in test [6] was inactive. With `Cc1ccc(N)c(N)c1`, the call in [2] was inactive. As to `CC(C)(O)c1cnn2c(-c3ccc(F)c(-c4c(F)cccc4C#N)c3)cnc2n1`, in test [2], the AC50 is 5.34 µM (active). Moreover, in [5], the result was inactive. With `c1ccc(NNc2ccccc2)cc1`, the compound was called inactive in test [8] and in [3]. For `COc1cc(C=O)cc2c1[C@H](COC(N)=O)[C@]1(OC(C)=O)ON2C[C@H]2[C@@H]1N2C(C)=O`, the call (in test [4]; in the test with CDK2 (gene 1017); in test [6]) was inactive. `c1ccc(C2CO2)cc1` (stereo unspecified): the outcome in [1] was inactive. `Nc1ccc(Cl)cc1N`: the result in test [1] was inactive. For the same compound, the half-maximal activity concentration (AC50) in the test with Caspase-3 (Homo sapiens) is 4.4 µM (active); in test [2] it was 2.52 µM (active). For `COC(=O)c1ccccc1N`, in [7], the AC50 was 11.1 µM (active). Consider `C[C@]12C=CC3=C4CCC(=O)C=C4CC[C@H]3[C@@H]1CC[C@@H]2O`, for which, in test [4], the AC50 was 35.3 µM (active). In test [6], the outcome was inactive. For `Oc1ccc2ccc3cccc4ccc1c2c34`, the half-maximal activity concentration (AC50) in test [1] was 5.32 µM (active); in [2] it was 8.84 µM (active); in [3], 5.26 µM (active). `Nc1ccc(N=Nc2ccccc2)cc1`: the call in test [3] and in [7] was inactive. Regarding `c1ccc2c(c1)-c1cccc3cccc-2c13`, the half-maximal activity concentration (AC50) in [2] is 1.18 µM (active). On to `CC(C)(C)C(O)(CCc1ccc(Cl)cc1)Cn1cncn1` (stereo unspecified), for which the result in test [4] was inactive. For `O=[N+]([O-])c1ccc(Oc2ccc(Cl)cc2Cl)cc1`, in test [2], the outcome was inactive. As to `CC(C)N(Cc1ccccc1)C(=O)C(C)(C)C`, in test [8], the compound was called inactive. In the case of `O=P(OCCCl)(OCCCl)OCCCl`, the compound was called inactive in [8]. With `Cc1cc(N=Nc2ccccc2C)ccc1N`, in test [2], the concentration at half-maximal activity (AC50) was 25 µM (active). As to `Clc1ccc(Cl)c(Cl)c1`, the compound was called inactive in test [8] and in test [7].

Take `CCNS(=O)(=O)C(F)(F)C(F)(F)C(F)(F)C(F)(F)C(F)(F)C(F)(F)C(F)(F)C(F)(F)F`: the outcome (in test [8]; with CDK2 (gene 1017); in test [5]) was inactive. The AC50 in [2] is 8.43 µM (active). In the case of `CCC[CH2][Sn]([Cl])([CH2]CCC)[CH2]CCC`, the half-maximal activity concentration (AC50) in test [2] is 4.02 µM (active). As for `Cc1cccc(N)c1N`, the outcome in test [1] and in test [3] was inactive.

Turning to `CCCCCOC(=O)c1ccccc1C(=O)OCCCCC`, the concentration at half-maximal activity (AC50) in test [2] is 11.5 µM (active).
